Experimental data as given in the supplement of paper PMC6555819.

Experiments:
Assay in all cases: PBM binding z-score (relative to random genomic background probes); higher = stronger binding; sequences stand for … in GC…GCGATTGACAGCGTAGAATGAAGG
[1] = test system: RARb homodimer (NR concentration 270 nM)
In short: (§1)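 Binding z-scores were set against random background probes. The data came from custom Agilent 4×180K protein-binding microarrays carrying double-stranded probes with 34-nt variable regions, incubated 1 h with ligand-free nuclear receptor dimers. Partner-specific antibodies detected binding, and scanned fluorescence was regression-normalized.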

[2] = test system: RARg:RXRa (NR concentration 270 nM, RXRa partner concentration 90 nM)
In short: as §1

[3] = test system: RARg homodimer (NR concentration 270 nM)
In short: as §1

[4] = test system: RXRa DBDmut IVT, anti-RXR (DBD mutation: RXRa K156A/R161A, NR concentration 90 nM)
In short: as §1

[5] = test system: RXRa homodimer (NR concentration 180 nM)
In short: as §1

[6] = test system: THRa:RXRa (NR concentration 90 nM, RXRa partner concentration 90 nM)
In short: as §1

[7] = test system: THRa homodimer (NR concentration 90 nM)
In short: as §1

[8] = test system: VDR homodimer (NR concentration 270 nM)
In short: as §1

CCAGACAGGTGAAAGGTAACACAGTCTGGTACGC
PBM binding z-score [1]: 1.1
PBM binding z-score [2]: 1.72
PBM binding z-score [3]: 1.07
PBM binding z-score [4]: -0.201
PBM binding z-score [5]: 2.27
PBM binding z-score [6]: 1.02
PBM binding z-score [7]: -0.219
PBM binding z-score [8]: -0.147

CAAACTACGTCACGAAAGGTCAAAGTCGAATGAC
PBM binding z-score [1]: 4.48
PBM binding z-score [2]: 5.61
PBM binding z-score [3]: 5.12
PBM binding z-score [4]: 1.05
PBM binding z-score [5]: 6.68
PBM binding z-score [6]: 3.93
PBM binding z-score [7]: 1.11
PBM binding z-score [8]: 2.66

CCGACTGGGGCAGAAAGGTTACCATTCCATCCGG
PBM binding z-score [1]: 1.92
PBM binding z-score [2]: 1.35
PBM binding z-score [3]: 1
PBM binding z-score [4]: -0.71
PBM binding z-score [5]: 1.3
PBM binding z-score [6]: 0.555
PBM binding z-score [7]: -0.451
PBM binding z-score [8]: -0.34

CCTATTAGTTGACTATAAGGGCAACCGAAGCTCG
PBM binding z-score [1]: 1.42
PBM binding z-score [2]: 1.15
PBM binding z-score [3]: 0.934
PBM binding z-score [4]: 0.543
PBM binding z-score [5]: 0.351
PBM binding z-score [6]: 1.79
PBM binding z-score [7]: 0.969
PBM binding z-score [8]: 0.425

TAGCCTGGGTCATTCAGGGGCCAGTATAGAAAGC
PBM binding z-score [1]: 2.55
PBM binding z-score [2]: 6.03
PBM binding z-score [3]: 3.76
PBM binding z-score [4]: 1.25
PBM binding z-score [5]: 3.24
PBM binding z-score [6]: 3.34
PBM binding z-score [7]: -0.502
PBM binding z-score [8]: 0.911

CGTCCAAGGTCAGAGAGGTCTGTGAATGCCGAGT
PBM binding z-score [1]: 3.99
PBM binding z-score [2]: 4.61
PBM binding z-score [3]: 5.25
PBM binding z-score [4]: 2.64
PBM binding z-score [5]: 3.4
PBM binding z-score [6]: 3.38
PBM binding z-score [7]: 1.64
PBM binding z-score [8]: 1.65

CGTCAAAGTTCAACTTAGGTAACGTAAAGCACGC
PBM binding z-score [1]: 4.13
PBM binding z-score [2]: 6.16
PBM binding z-score [3]: 6.72
PBM binding z-score [4]: 4.76
PBM binding z-score [5]: 5.38
PBM binding z-score [6]: 5.19
PBM binding z-score [7]: 0.769
PBM binding z-score [8]: 4.21

GCTTACGGGTCAAAGGCTATAGCATGAATAGAAT
PBM binding z-score [1]: 2.54
PBM binding z-score [2]: 4.79
PBM binding z-score [3]: 4.31
PBM binding z-score [4]: 1.73
PBM binding z-score [5]: 6.17
PBM binding z-score [6]: 2.45
PBM binding z-score [7]: -0.68
PBM binding z-score [8]: 0.708

TAGCCTAGGTCAGATCGGGCCAGTACACGCTATA
PBM binding z-score [1]: 2.33
PBM binding z-score [2]: 2.85
PBM binding z-score [3]: 3.65
PBM binding z-score [4]: -0.269
PBM binding z-score [5]: 1.55
PBM binding z-score [6]: 4.29
PBM binding z-score [7]: 0.126
PBM binding z-score [8]: 0.0191

CCTTACGGGTCAAGATTATAGCACGGGTGGTACG
PBM binding z-score [1]: 2.79
PBM binding z-score [2]: 4.4
PBM binding z-score [3]: 4.24
PBM binding z-score [4]: 0.558
PBM binding z-score [5]: 5.02
PBM binding z-score [6]: 2.02
PBM binding z-score [7]: 0.000143
PBM binding z-score [8]: 0.658
